# Results taken from the supplement of paper PMC8728848.
# The full list was thinned out, with the strongest signals kept by preference.
# Assays:
# Test in all cases: glycan array binding signal (z-score within array); higher = stronger binding
# Details in all cases: glycan notation: IUPAC condensed, linker removed
# [1] = target: GlcNAc(b1-2)Man(a1-3)[GlcNAc(b1-2)Man(a1-6)]Man(b1-4)GlcNAc(b1-4)[Fuc(a1-6)]GlcNAc
# Summary of the method: (§1)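 Negative Z-scores can be read as non-binding. The Z-score is calculated within each array and then averaged across arrays of one protein sequence at different concentrations or buffers and across linkers. Arrays, 3228 in all, were curated from the Consortium for Functional Glycomics database and kept only where the protein sequence was available.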
# [2] = target: GlcNAc(b1-3)Gal(b1-4)GlcNAc(b1-2)Man(a1-3)[GlcNAc(b1-3)Gal(b1-4)GlcNAc(b1-2)Man(a1-6)]Man(b1-4)GlcNAc(b1-4)GlcNAc
# Summary of the method: as §1
# [3] = target: GlcNAc(b1-3)Gal(b1-4)GlcNAc(b1-3)Gal(b1-4)GlcNAc(b1-2)Man(a1-3)[GlcNAc(b1-3)Gal(b1-4)GlcNAc(b1-3)Gal(b1-4)GlcNAc(b1-2)Man(a1-6)]Man(b1-4)GlcNAc(b1-4)GlcNAc
# Summary of the method: as §1
# [4] = target: GlcNAc(b1-3)Gal(b1-4)GlcNAc(b1-3)Gal(b1-4)GlcNAc(b1-2)Man(a1-3)[GlcNAc(b1-3)Gal(b1-4)GlcNAc(b1-3)Gal(b1-4)GlcNAc(b1-2)Man(a1-6)]Man(b1-4)GlcNAc(b1-4)[Fuc(a1-6)]GlcNAc
# Summary of the method: as §1
# [5] = target: GlcNAc(b1-3)Gal(b1-4)GlcNAc(b1-3)Gal(b1-4)GlcNAc(b1-2)[GlcNAc(b1-3)Gal(b1-4)GlcNAc(b1-3)Gal(b1-4)GlcNAc(b1-6)]Man(a1-6)[GlcNAc(b1-3)Gal(b1-4)GlcNAc(b1-3)Gal(b1-4)GlcNAc(b1-2)Man(a1-3)]Man(b1-4)GlcNAc(b1-4)[Fuc(a1-6)]GlcNAc
# Summary of the method: as §1
# [6] = target: Man(a1-2)Man(a1-6)[Man(a1-3)]Man(a1-6)[Man(a1-2)Man(a1-2)Man(a1-3)]Man
# Summary of the method: as §1
# [7] = target: Neu5Ac(a2-3)Gal(b1-3)GalNAc(b1-4)[Neu5Ac(a2-8)Neu5Ac(a2-3)]Gal(b1-4)Glc
# Summary of the method: as §1
# [8] = target: Neu5Ac(a2-3)Gal(b1-3)GlcNAc6S
# Summary of the method: as §1
# [9] = target: Neu5Ac(a2-3)Gal(b1-3)]Neu5Ac(a2-3)Gal(b1-4)]GlcNAc
# Summary of the method: as §1
# [10] = target: Neu5Ac(a2-3)Gal(b1-4)GlcNAc(b1-6)[Gal(b1-3)]GalNAc
# Summary of the method: as §1
# [11] = target: Neu5Ac(a2-6)GalNAc(b1-4)GlcNAc
# Summary of the method: as §1
# [12] = target: Neu5Ac(b2-6)Gal(b1-4)GlcNAc
# Summary of the method: as §1
# Neu5Ac(b2-6)GalNAc = target: Neu5Ac(b2-6)GalNAc
# Summary of the method: as §1
# [13] = target: Neu5Gc(a2-3)Gal(b1-4)GlcNAc(b1-3)Gal(b1-4)GlcNAc(b1-2)Man(a1-3)[Neu5Gc(a2-3)Gal(b1-4)GlcNAc(b1-3)Gal(b1-4)GlcNAc(b1-2)Man(a1-6)]Man(b1-4)GlcNAc(b1-4)GlcNAc
# Summary of the method: as §1
# [14] = target: Neu5Gc(a2-8)Neu5Gc(a2-3)Gal(b1-4)GlcNAc
# Summary of the method: as §1
binder,measurement,setting,value
"InvD YPIII (Yersinia pseudotuberculosis), B1JSC0 (protein) MIKYFSFFKKPEPIVGILPNRQSHHILPTHIRRVAWGTLLLQLFIPLSVSFSPAIAAMKASKADTMVSYSSTEPYVLGSGETVAMVAKKYGITVDELKKINIYRTFSRPFTALTTGDEIDIPRKASPFSVDNNKDNRLSVENTLAGHAVAGATALSNGDVAKSGERMVRSAASNEFNNSAQQWLSQFGTARVQLNINDDFHLDGSAADVLIPLYDNEKSILFTQLGARNKDSRNTVNMGAGVRTFQGNWMYGANTFFDNDLTGKNRRIGVGAEAWTDYLKLSANNYFGITDWHQSRDFIDYNERPANGYDLRAEAYLPSYPQLGGKAMYEKYRGDDVALFGKDNRQKNPHAITAGVNYTPIPLVTIGAEHRAGKGGQNDSNINFQLNYRLGETWQSHIDPSAVAASRTLAGSRYDLVERNNHIVLDYQKQNLVRLSLPDSLAGDPFSQLSVTAQVTATHGLERIDWQSAELMAAGGVLKQTSKNGLEITLPEYQMNRTGGNSYILNAIAYDTQGNASSQASMLITVNAQKINIANSTLVAVPINIEANNSDTSVVTLTLKDDNNIPVTGQDVTFLSPLGTLSAMTDSGNGVYTATLTAGTVSGTTAVSSNINGSALDMTPATVTLNGNSGELSITHSMLVAAPVNIEANGSDTSVVTLTLRDSNNNPVTGQTVTFAGTLGTLGAVTEGSSGVYTATLTAGIMVGTSSITASVNSTALGVTPATVTLNGDSGNLSTTNSTLVAAPVNIEANSSDTSVVTLTLRDNNNNPVTGQTVVFTSTLGTLGNVTEQASGVYTATLTAGTVSGVASLSVSVGGNALGVTPATVTLNGDSGNLSTTNSTLVAAPVNIEANSSDTSVVTLTLRDNNNNPVTGQTVNFAGTLGTLGTVSEGSSGVYTTTLTAGTVAGVASLSVNVGGNALGVTPATVTLNGNSGNLSATNSTLVAAPVNIEANSSDTSVVTLTLRDNNNNPVTGQTVAFTSTLGTLGNVTEQASGVYTATLTAGTVSGVASLSVSVNSNALGVTPATVTLNGDSGNLSTTNSTLVAAPVNIEANSSDTSVVTLTLRDNNNNPVTGQTVAFTSTLGTLGNVTEQASGLYTATLTAGTVSGVASLSVNVGGNALGVTPATVTLNGDSGNLSATNSTLVAAPVNIEANSSDTSVVTLTLRDNNNNPVTGQTVAFTSTLGTLGNVTEQASGLYTATLTAGTVSGVASLSVNVGGTALGVTPATVTLNGDSGNLSTTNSTLVAAPVNIEANSSDTSVVTLTLRDNNNNPVTGQTVAFTSTLGTLGNVTEQASGLYTATLTAGTVSGVASLSVSVNSTALGVTPATVTLNGDSGNLSTTNSTLVAAPVNIEANSSDTSVVTLTLRDNNNNPVTGQTVAFTSTLGTLGNVTEQASGVYTATLTAGTVAGVASLSVNVGGNALGVTPATVTLNGDSGNLSTTNSTLVAAPVNIEANSSDTSVVTLTLRDNNNNPVTGQTVAFTSTLGTLGNVTEQASGVYTATLTAGTVSGVASLSVSVGSSALGVTPATVTLNGDSGNLSTTNSTLVAAPVNIEANNSDTSVVTLTLRDNNNNPVTGQTVAFTSTLGTLGNVTEQASGVYTATLTAGTVSGVASLSVSVNSNALGVTPATVTLNGDSGNLSTTNSTLVAAPVNIEANSSDTSVVTLTLRDNNNNPVTGQTVVFTSTLGTLGNVTEQASGLYTATLTAGTVSGVASLSVSVGGNALGVTGNITLAPGALDAARSILAVNKPSINADDRIGSTITFTAQDAQGNAITGLDIAFMTDLENSQIMTLVDHNDGTYTANINGTQTGIANIAVQSSGATIAGLAATMVTITPGAWNTTQATPVMTVALPITTCQSSSGVYKRYYIGIVTHELYDNYGNEISGILTYNLGAGRYTTVTSQNSSVSGSNGLTRRSNSPVSHFILTSDAYTSQAACYAERIANVNVTITVTAITDDFKTSAVNKVFILGTGSN",glycan array binding signal (z-score),[1],0.422
same,glycan array binding signal (z-score),[2],-0.006
same,glycan array binding signal (z-score),[3],5.11
same,glycan array binding signal (z-score),[4],2.68
same,glycan array binding signal (z-score),[5],4.27
same,glycan array binding signal (z-score),[6],-0.216
same,glycan array binding signal (z-score),[7],-0.165
same,glycan array binding signal (z-score),[8],-0.22
same,glycan array binding signal (z-score),[9],0.034
same,glycan array binding signal (z-score),[10],0.162
same,glycan array binding signal (z-score),[11],-0.312
same,glycan array binding signal (z-score),[12],-0.095
same,glycan array binding signal (z-score),Neu5Ac(b2-6)GalNAc,0.163
same,glycan array binding signal (z-score),[13],0.122
same,glycan array binding signal (z-score),[14],-0.373
